# In PubChem BioAssay (Tox21):
# Where “and” joins values, the source holds several entries; their conditions need not be identical. Equal entries are not always repeated. Records with an inconclusive call do not appear. Values without a mark were called inactive. Calls of active or inactive are those of the source. Calls follow the shape of the dose curve; as a rule, active = well fitted cell-killing curve with a large enough effect in the repeat runs; inconclusive = weak or mixed curves; inactive = flat fitted curve, though single readings scatter.
# Test: qHTS RealTime-Glo MT Cell Viability Assay in HepG2 cells - 16 hour (AID 1224885); also: nearly all actives have a fitted effect of over 50% in size
# Settings: RealTime-Glo luminescence; series mostly up to 76.8 µM
# Excerpt: U.S. Tox21 Program National Center for Advancing Translational Sciences [NCATS] NIH Chemical Genomics Center [NCGC] U.S. Environmental Protection Agency [EPA] National Institutes of Environmental Health Sciences [NIEHS] National Toxicology Program [NTP] U.S. Food and Drug Administration [FDA] Tox21 Assay Overview: Measure of cell viability is critical in the cell-base assay. Analysis of cell viability is necessary for the characterization of cell responses to cytotoxic drugs and environmental stress. A RealTime-Glo MT Cell Viability Assay to monitor cell viability in real time of continues cell culture during 40 hours of compound treatment was used to screen Tox21 10K library compounds in HepG2 cells. The RealTime-Glo MT Cell Viability Assay is a nonlytic, homogeneous, bioluminescent method to measure cell viability in real time using a simple, plate-based method. The assay involves adding NanoLuc luciferase and a cell-permeant prosubstrate to cells in culture. Viable cells reduce the proprietary prosubstrate to generate a substrate for NanoLuc luciferase. This substrate diffuses from cells into the surrounding culture medium, where it is rapidly used by the NanoLuc Enzyme to produce a luminescent signal. The signal correlates with the number of viable cells, making the assay well suited for cytotoxicity studies.
# Tox21 Assay Protocol Summary: The mixture of HepG2 cell suspension and reagents were dispensed at 600cells/6 ul/well in 1536-well tissue culture treated black solid bottom plates using a Multidrop dispenser. After the assay plates were incubated at a 37 C/5% CO2 incubator for 5 hours, 23 nL of compounds dissolved in DMSO, positive and negative controls was transferred to the assay plate by a pintool work station. The plates were incubated at 37 C for 40 hours. The luminescence intensity were measured at 0h, 8h, 16h, 24h, 32h and 40h time points using ViewLux plate reader during compound treatment.
# % is scaled to controls: 0 for no effect and ±100 for the full control effect.
Structure (SMILES),outcome,"activity change, negative = cytotoxic"
CCCCCCCCCCCCOCCO,inactive,
CC(c1cc2ccccc2s1)N(O)C(N)=O (stereo not given),inactive,
O=c1[nH]c(=O)n([C@H]2C[C@H](O)[C@@H](CO)O2)cc1Br,inactive,
O=C(O)c1ccccc1C(c1ccc(O)cc1)c1ccc(O)cc1,inactive,
CCCCN(CCCC)CCCC,inactive,
CC(=O)Nc1ccccc1,inactive,
O=P(OC(CCl)CCl)(OC(CCl)CCl)OC(CCl)CCl,inactive,
COc1ccc(NC(C)=O)cc1N,inactive,
C[Si](O[Si](C)(C)C)O[Si](C)(C)C,inactive,
C#C[C@]1(O)CC[C@H]2[C@@H]3CCC4=CC(=O)CC[C@@H]4[C@H]3CC[C@@]21C,inactive,
CCN(CC)c1ccc(C(=O)c2ccccc2C(=O)O)c(O)c1,inactive,
Nc1ccccc1[N+](=O)[O-],inactive,
NNc1nncc2ccccc12,inactive,
C=C(C)C(=O)OCCOCCOCCOC(=O)C(=C)C,inactive,
CCCSc1ccc2nc(NC(=O)OC)[nH]c2c1,inactive,
CCc1cccc(C)c1N,inactive,
CC[C@H](C)C(=O)O[C@H]1C[C@@H](C)C=C2C=C[C@H](C)[C@H](CC[C@@H]3C[C@@H](O)CC(=O)O3)[C@H]21,inactive,
CC1CCC(C(C)C)C(O)C1 (stereo not given),inactive,
O=S(=O)(O)c1ccc2ccccc2c1,inactive,
COc1ccc(Cl)cc1C(=O)NCCc1ccc(S(=O)(=O)NC(=O)NC2CCCCC2)cc1,inactive,

Structure (SMILES),outcome,"activity change, negative = cytotoxic"
CN(C)CCC(c1ccc(Cl)cc1)c1ccccn1 (stereo not given),inactive,
COc1cc(Cc2cnc(N)nc2N)cc(OC)c1OC,inactive,
Nc1cc([N+](=O)[O-])ccc1O,inactive,
CCN(CC)CCCC(C)Nc1ccnc2cc(Cl)ccc12 (stereo not given),,1.09% [at 6.97 µM] and -5.7% [at 15.8 µM]
O=C(O)c1cc(=O)c2c(OCC(O)COc3cccc4oc(C(=O)O)cc(=O)c34)cccc2o1,inactive,
c1ccc2scnc2c1,inactive,
CCC(O)OC(O)CC (stereo not given),inactive,
CC(=O)Nc1cccc(O)c1,inactive,
CCc1ccc(CCOc2ccc(CC3SC(=O)NC3=O)cc2)nc1 (stereo not given),inactive,
O=C(O)c1ccc2c(c1)C(=O)OC2=O,inactive,
Cc1occc(=O)c1O,inactive,
CCCCC(CC)COC(=O)CS (stereo not given),inactive,
Fc1ccc(Br)cc1,inactive,
C[C@H]1C[C@@H]2[C@H]([C@@H](O)C[C@@]3(C)[C@H]2CC[C@]3(O)C(=O)CO)[C@@]2(C)C=CC(=O)C=C12,inactive,
Cc1cc(C)c(C)cc1C,inactive,
Oc1cccc2ccccc12,inactive,
CC(=O)CC(=O)Nc1ccccc1C,inactive,
O=C(O)c1cc(C(=O)O)cc(S(=O)(=O)O)c1,inactive,
C#CCN(C)Cc1ccccc1,inactive,
O=C=NCCCCCCN=C=O,inactive,
